Over roughly 81,000 sequences, “one-hybrid fitness for binding parS DNA” has its median near -0.17; the highest 2% begin near 0.51. Many of the other results were omitted from the sample, so the highest values are more common in it than they were.
B1: Caulobacter ParB omega fusion; a variant is named by its letters at X, in order, B8GW30 (parent)
chain: MESVVVGEPGMSEGRRGLGRGLSALLGEVDAAPAQAPGEQLGGSREAPIEILQRNPDQPRRTFREEDLEDLSNSIREKGVLQPILVRPSPDTAGEYQIVAGERAWRAAQRAGLKTVPIMVRELDDLAVLEIGIIENVQRADLNVLEEALSYKVLMEKFERTQENIAQTIGKSXSHVANXMRLLXLPDEVQSYLVSGELTAXHARAIAAAADPVALAKQIIEGGLSVRETEALARKAPNLSAGKSKGGRPPRVKDTDTQALESDLSSVLGLDVSIDHRGSTGTLTITYATLEQLDDLCNRLTRGI

Variants of: B1
Experiment: one-hybrid fitness for binding parS DNA (scaled: cognate 1, non-cognate 0); higher = stronger binding
Conditions: with parS DNA site
Summary of the method: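 Fitness is the rescaled log change in variant-to-wild-type read ratio, measured by Illumina sequencing of plasmids before and after bacterial one-hybrid selection. The scale puts cognate at 1 and non-cognate at 0. Selection of Caulobacter ParB libraries, four specificity codons randomised, took place in E. coli USO with a HIS3 reporter, site 19 bp from the promoter, over 48 hours at 37°C on M9-minus-histidine with 0.1 mM IPTG and 5 mM 3-AT.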

Point of comparison: RHFC, “one-hybrid fitness for binding parS DNA” value 0.799. Against it:
- QRCF — lower, ≤ 0.2
- DGSS — lower, ≤ 0.2
- YRDA — lower, ≤ 0.2
- AKTQ — lower, ≤ 0.2
- RRPM — lower, 0.215
- RRIY — lower, 0.332
- RRPC — lower, 0.796
- RRIQ — lower, ≤ 0.2
- RRIC — lower, 0.71
- SLCD — lower, ≤ 0.2
- HGNW — lower, ≤ 0.2
- EVCS — lower, ≤ 0.2
- LNAY — lower, ≤ 0.2
- AANM — lower, ≤ 0.2
- ILWI — lower, ≤ 0.2
- ALYC — lower, ≤ 0.2
- RAFA — lower, 0.624
- RAAA — lower, 0.592
- DAAA — lower, ≤ 0.2
- NAAA — lower, ≤ 0.2
- NQKR — lower, ≤ 0.2
- LMTS — lower, ≤ 0.2
- GGWG — lower, ≤ 0.2
- HSNS — lower, ≤ 0.2
- QTKP — lower, ≤ 0.2
- RHAR — lower, ≤ 0.2
- RHFR — lower, ≤ 0.2
- RHAF — lower, ≤ 0.2
- RHAC — higher, 0.933
- RHFK — lower, ≤ 0.2
- QLSE — lower, ≤ 0.2
- TNGD — lower, ≤ 0.2
- DMVA — lower, ≤ 0.2
- RMVA — lower, 0.611
- RMKA — lower, 0.735
- EGMC — lower, ≤ 0.2
- HPGG — lower, ≤ 0.2
- CLLW — lower, ≤ 0.2
- REDT — lower, ≤ 0.2
- RPDT — lower, ≤ 0.2
- RSDM — lower, ≤ 0.2
- RCDT — higher, 0.813
- RDDT — lower, ≤ 0.2
- REYT — lower, ≤ 0.2
- RSNT — higher, 0.911
- RPYT — lower, ≤ 0.2
- RSNN — lower, 0.445
- RSDT — lower, 0.696
- RSNP — lower, ≤ 0.2
- RCYT — higher, 0.963
- SYNF — lower, ≤ 0.2
- QNNL — lower, ≤ 0.2
- QNNR — lower, ≤ 0.2
- VNTR — lower, ≤ 0.2
- TLTC — lower, ≤ 0.2
- VASF — lower, ≤ 0.2
- ARLY — lower, ≤ 0.2
- RDYT — lower, ≤ 0.2
- RERT — lower, 0.216
- RSYT — higher, 0.846
- RSRP — lower, ≤ 0.2
- RPRT — lower, ≤ 0.2
- RSRH — lower, 0.232
- RENT — lower, ≤ 0.2
- RSRT — higher, 0.832
- RCRT — higher, 0.818
- RPNT — lower, ≤ 0.2
- RCNT — higher, 0.879
- SLNY — lower, ≤ 0.2
- EHPE — lower, ≤ 0.2
- LPKC — lower, ≤ 0.2
- QHRW — lower, ≤ 0.2
- TTHM — lower, ≤ 0.2
- QPTM — lower, ≤ 0.2
- YDPM — lower, ≤ 0.2
- GMKG — lower, ≤ 0.2
- RWFY — lower, ≤ 0.2
- RWAN — lower, 0.26
- RWFN — lower, ≤ 0.2
- RWFS — lower, 0.691
- RWAD — lower, ≤ 0.2
- RWAS — higher, 0.876
- GDED — lower, ≤ 0.2
- SDVG — lower, ≤ 0.2
- RRSA — lower, 0.693
- NRGA — lower, ≤ 0.2
- NRQA — lower, ≤ 0.2
- NRHA — lower, ≤ 0.2
- NRSA — lower, ≤ 0.2
- DRHA — lower, ≤ 0.2
- DRSA — lower, ≤ 0.2
- RRQA — lower, 0.699
- RRHA — lower, 0.693
- RGGA — lower, 0.285
- RRGA — lower, 0.749
- DRQA — lower, ≤ 0.2
- GDYT — lower, ≤ 0.2
- HYRC — lower, ≤ 0.2
- YDLT — lower, ≤ 0.2
- IYQL — lower, ≤ 0.2
- WAPR — lower, ≤ 0.2
- MWAV — lower, ≤ 0.2
- ANEG — lower, ≤ 0.2
- LPHA — lower, ≤ 0.2
- SKVC — lower, ≤ 0.2
- PETH — lower, ≤ 0.2
- DRNA — lower, ≤ 0.2
- RRCA — lower, 0.761
- RRNA — lower, 0.627
- DRLA — lower, ≤ 0.2
- RRDA — higher, 0.851
- NRCA — lower, ≤ 0.2
- NRLA — lower, ≤ 0.2
- RRLA — higher, 0.815
- NRNA — lower, ≤ 0.2
- DRCA — lower, ≤ 0.2
- QLGG — lower, ≤ 0.2
- IAPM — lower, ≤ 0.2
- RPYR — lower, ≤ 0.2
- TTSM — lower, ≤ 0.2
- ICYT — lower, ≤ 0.2
- SEWR — lower, ≤ 0.2
- RRRA — lower, 0.501
- RRYA — higher, 0.813
- NRYA — lower, ≤ 0.2
- DLNV — lower, ≤ 0.2
- GSGS — lower, ≤ 0.2
- YIFC — lower, ≤ 0.2
- INTG — lower, ≤ 0.2
- RVEP — lower, ≤ 0.2
- RVET — lower, 0.691
- RVEN — lower, 0.294
- RVEC — higher, 0.805
- RVEH — lower, ≤ 0.2
- RVES — higher, 0.948
- RVEK — lower, ≤ 0.2
- RVEF — lower, ≤ 0.2
- RVED — lower, ≤ 0.2
- RVEM — lower, 0.231
- RVEI — lower, ≤ 0.2
- RVEG — higher, 0.813
- HNSL — lower, ≤ 0.2
- FLAG — lower, ≤ 0.2
- RRQE — lower, ≤ 0.2
- SFER — lower, ≤ 0.2
- HAWC — lower, ≤ 0.2
- PTHS — lower, ≤ 0.2
- RYFA — lower, 0.573
- NYFA — lower, ≤ 0.2
- PYFA — lower, ≤ 0.2
- RYAA — lower, 0.559
- NNWM — lower, ≤ 0.2

Source: a collection of fitness landscapes (doi:10.1016/j.celrep.2020.107928)
